UHRF1 MBD2 ctr: UHRF1 methyl-DNA binding inhibition. Q96T88. UHRF1 binding to methylated oligo, TR-FRET. inhibition, % at 4.4 µM. hit rate 0.75% among 370,000. AID 687016;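 also: UHRF1 SRA domain binding a hemimethylated CpG hairpin DNA probe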
rCAG binder: r(CAG) repeat RNA binding. inhibition, % at 3 µM. AID 651821. hit rate 1.3% among 370,000. TO-PRO-1 dye displacement fluorescence;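 active = inhibition above the plate cutoff, the mean of all test compounds on that plate plus 3 SD, cut at about 35% in these data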;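 also: higher means more dye released from RNA so lower well fluorescence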
MBD2 inh: MBD2-methylated oligo binding inhibition; inhibition, % at 4.4 µM; AID 686964; hit rate 0.31% among 370,000; TR-FRET, MBD2 binding to methylated oligonucleotide; in the data active = inhibition above about 13%
DNMT1 inh: inhibitors of human DNMT1 | P26358 | DNMT1 molecular beacon, Hinp1I cleavage, fluorescence | inhibition (reported as % activation of signal), % at 10 µM | hit rate 0.83% among 360,000 | AID 588458; in the data active = inhibition above about 50%
Target sequence (P26358 504-1616 limits assumed): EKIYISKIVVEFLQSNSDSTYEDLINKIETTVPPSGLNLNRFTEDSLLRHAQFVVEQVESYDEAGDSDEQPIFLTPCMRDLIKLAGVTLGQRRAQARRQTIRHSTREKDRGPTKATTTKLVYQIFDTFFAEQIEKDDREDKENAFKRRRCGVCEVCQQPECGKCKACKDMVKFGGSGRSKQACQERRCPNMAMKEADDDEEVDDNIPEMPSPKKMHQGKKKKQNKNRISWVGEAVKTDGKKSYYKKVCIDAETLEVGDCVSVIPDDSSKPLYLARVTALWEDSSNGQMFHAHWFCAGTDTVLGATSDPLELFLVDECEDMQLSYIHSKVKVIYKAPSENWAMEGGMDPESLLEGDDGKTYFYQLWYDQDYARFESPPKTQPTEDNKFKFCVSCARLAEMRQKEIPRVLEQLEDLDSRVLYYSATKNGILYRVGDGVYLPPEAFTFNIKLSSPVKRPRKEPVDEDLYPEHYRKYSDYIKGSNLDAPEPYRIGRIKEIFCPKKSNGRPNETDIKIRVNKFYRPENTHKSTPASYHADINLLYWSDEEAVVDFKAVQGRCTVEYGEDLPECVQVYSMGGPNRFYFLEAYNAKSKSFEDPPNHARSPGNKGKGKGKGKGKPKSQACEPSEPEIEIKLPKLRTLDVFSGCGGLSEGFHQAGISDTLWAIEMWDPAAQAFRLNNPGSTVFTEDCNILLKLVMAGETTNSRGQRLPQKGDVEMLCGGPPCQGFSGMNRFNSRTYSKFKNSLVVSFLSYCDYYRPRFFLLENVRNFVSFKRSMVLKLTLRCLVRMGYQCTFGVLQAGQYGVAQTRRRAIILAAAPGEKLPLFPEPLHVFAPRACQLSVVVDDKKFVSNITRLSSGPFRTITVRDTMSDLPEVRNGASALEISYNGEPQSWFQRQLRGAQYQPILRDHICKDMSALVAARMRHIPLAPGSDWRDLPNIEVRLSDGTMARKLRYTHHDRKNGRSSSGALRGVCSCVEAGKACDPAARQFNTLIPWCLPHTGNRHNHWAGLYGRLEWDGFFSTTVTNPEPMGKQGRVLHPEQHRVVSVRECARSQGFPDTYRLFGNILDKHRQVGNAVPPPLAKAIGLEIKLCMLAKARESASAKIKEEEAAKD
LEDGF integ inh: blocks HIV-1 LEDGF/p75-dependent DNA integration. TR-FRET IN-LEDGF/p75 DNA integration, Eu/Cy5. inhibition, % at 3.7 µM. hit rate 0.64% among 370,000. AID 743269;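 active = inhibition above the screen-wide mean plus 3 SD, cut at about 13% in these data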;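 also: signal is the Cy5 over europium emission ratio at 671 and 618 nm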
PG9 Ab binder: binds the HIV-1 gp120 antibody PG9; TR-FRET gp120-PG9 antibody binding; inhibition, % at 6.7 µM; hit rate 0.43% among 360,000; AID 624416; in the data active = inhibition above about 8.5%
PG9 bind confirm: confirmation of small molecules binding HIV-1 gp120 antibody PG9 | shares compounds with PG9 Ab binder | TR-FRET PG9 antibody binding, biochemical | inhibition, % at 6.7 µM | hit rate 90% among 1,500 | AID 651571; in the data active = inhibition above about 9%
PGV04 Ab binding: PGV04 control antibody binding, counter-screen; shares compounds with PG9 Ab binder; TR-FRET PGV04 antibody-gp120 binding, biochemical; inhibition, % at 6.7 µM; hit rate 95% among 1,500; AID 651604; in the data active = inhibition above about 9.5%
rCAG binder conf: r(CAG) RNA repeat binding, confirmation; shares compounds with rCAG binder; hit rate 70% among 4,300; inhibition, % at 3 µM; TO-PRO-1 dye displacement fluorescence; AID 652065;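 active = inhibition above a per-plate cutoff, the mean inhibition of sample wells plus 3 SD, cut at about 35% in these data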;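 also: loss of TO-PRO-1 fluorescence as compound displaces dye from 1x1 AA loop RNA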
dCAG dye counter: disrupts DNA CAG TO-PRO-1 complex, flagging rCAG hits. shares compounds with rCAG binder. d(CAG) DNA oligo TO-PRO-1 dye displacement, fluorescence. inhibition, % at 3 µM. hit rate 94% among 4,300;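 active = inhibition above its plate's cutoff, the mean test-well inhibition plus 3 SD, cut at about 4.8% in these data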;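 also: hits displace the dye from DNA and so lower well fluorescence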
UHRF1 DNA bind: inhibits human UHRF1 binding to methylated oligonucleotide, MBD2 counter-screen. shares compounds with MBD2 inh. TR-FRET. inhibition, % at 4.4 µM. hit rate 25% among 1,000. AID 720530;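 also: UHRF1 SRA domain binding a labeled hemimethylated CpG hairpin DNA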
MBD2 DBD conf: confirmation of human MBD2-DBD methylated oligonucleotide binding inhibitors; TR-FRET MBD2-DBD binding to methylated oligonucleotide; shares compounds with MBD2 inh; inhibition, % at 4.4 µM; hit rate 26% among 1,000; in the data active = inhibition above about 14%
Of the large screens only hits and unclear results are named; the others gave an inactive call (follow-up assays come after a bar, where shown). Hits are enriched below; roughly 3.5% of the tested compounds scored in any of these assays. Rule as the data show it, unless noted: active = inhibition above about 21%; inactive = the rest.

CC(=O)Nc1ccc(S(=O)(=O)NCC(=O)N2CCN(S(=O)(=O)c3cccs3)CC2)cc1	none
CCOc1cccc2cc(C(=O)Nc3cc(C)on3)c(=O)oc12	PG9 Ab binder 15.1 | PG9 bind confirm 33.0 | PGV04 Ab binding 36.7
CCOC(=O)C1CCN(C(=O)COC(=O)CNC(=O)c2sc3ccccc3c2Cl)CC1	PG9 Ab binder 10 | PG9 bind confirm 12 | PGV04 Ab binding 16
COC(=O)c1sc(NC(=O)C2CCCCC2C(=O)O)c(C(=O)OC)c1C (stereo unspecified)	rCAG binder 39, PG9 Ab binder 13 | PG9 bind confirm 18 | PGV04 Ab binding 23 | rCAG binder conf 44 | dCAG dye counter 9.0
Cn1c2ccccc2c2ccc3c(c21)C(=O)C=CC3=O	none
Cc1cc(N2C(=O)C(O)=C(C(=O)c3cc4ccccc4o3)C2c2cccc(Br)c2)no1 (stereo unspecified)	rCAG binder 69, PG9 Ab binder 38 | PG9 bind confirm 43 | PGV04 Ab binding 56 | rCAG binder conf 79 | dCAG dye counter 46
COc1ccccc1-c1nnc(Nc2nc3c(OC)cccc3s2)o1	rCAG binder 53, PG9 Ab binder 11 | PG9 bind confirm 23 | PGV04 Ab binding 26 | rCAG binder conf 58 | dCAG dye counter 20
COC(=O)c1sc(NC(=S)NNC(=O)c2c(Br)c(C)nn2C)c(C(=O)OC)c1C	rCAG binder 69, PG9 Ab binder 19 | PG9 bind confirm inactive | PGV04 Ab binding 10.0 | rCAG binder conf 90 | dCAG dye counter 70
Cc1ccc(O)c(N=CC2=C(O)c3ccccc3C2=O)c1	rCAG binder 51, DNMT1 inh 57, PG9 Ab binder 18 | PG9 bind confirm 24 | PGV04 Ab binding 31 | rCAG binder conf 42 | dCAG dye counter 18
CCCCOc1ccc(C(=O)Nn2c(-c3cccs3)nc3ccccc3c2=O)cc1	PG9 Ab binder 30.5 | PG9 bind confirm 36.8 | PGV04 Ab binding 59.1
COc1c([N+](=O)[O-])c(=O)oc2ccccc12	none
CCCCOc1ccc(-c2c(C(=O)Nc3ccccc3)c(C)[nH]c(=S)c2C#N)cc1	rCAG binder 60, PG9 Ab binder 60 | PG9 bind confirm inactive | PGV04 Ab binding inactive | rCAG binder conf 36 | dCAG dye counter 16
Cc1cc(C)nc(NS(=O)(=O)c2ccc(NC(=O)CSc3nc(-c4ccccc4)c(C#N)c(=O)[nH]3)cc2)n1	rCAG binder 45, PG9 Ab binder 36 | PG9 bind confirm 44 | PGV04 Ab binding 58 | rCAG binder conf inactive | dCAG dye counter 7.4
COc1ccc(C2C(C#N)=C(N)Oc3c2c(C)nn3-c2ccccc2)cc1Cn1nc(C)c([N+](=O)[O-])c1C (stereo unspecified)	none
CC(C)(C)C(=O)CN1C(=O)NC(C)(Cc2ccc3c(c2)OCO3)C1=O (stereo unspecified)	none
Cc1cnn(-c2cc(N/N=C/c3ccccc3Cl)ncn2)c1	none
CC(C)(C)C(=O)NC(=S)Nc1sc2c(c1C(N)=O)CCC2	none
O=C(N/N=C/c1ccc(N2CCOCC2)cc1)c1ccc(NS(=O)(=O)c2cccs2)cc1	none
COc1cccc(C(C)(O)c2nc(-c3ccoc3)cs2)c1 (stereo unspecified)	none
O=C(Nc1cccnc1)c1cc(-c2ccc3c(c2)OCO3)on1	PG9 Ab binder 12.1 | PG9 bind confirm 10.2 | PGV04 Ab binding 22.1
CC(C)C[C@@H](CN1CCC[C@H]1CN1C(=O)C(=O)NC[C@@H]1Cc1ccccc1)N1C[C@H](Cc2ccc(O)cc2)N(CC2CCCCC2)C(=O)C1=O	none (no result: DNMT1 inh)
CN(Cc1c(O)ccc2c1oc(=O)c1ccccc12)C1CCCCC1	MBD2 inh 20, PG9 Ab binder 9.9 | PG9 bind confirm 12 | PGV04 Ab binding 17 | UHRF1 DNA bind inactive | MBD2 DBD conf inactive
COC(=O)[C@]1(CNC(C)=O)CC(=O)N(Cc2ccc(Cl)cc2)[C@@H]1c1ccc(OC)cc1	none (no result: DNMT1 inh, PG9 Ab binder)
Cc1nn(CC(=O)NCCN2CCOCC2)c(=O)c2ccccc12	none
CCCOc1cccc(C2C(C(=O)c3cc4ccccc4o3)=C(O)C(=O)N2c2cc(C)on2)c1 (stereo unspecified)	rCAG binder 44, PG9 Ab binder 18 | PG9 bind confirm 24 | PGV04 Ab binding 38 | rCAG binder conf 77 | dCAG dye counter 36
CCOC(=O)N1CCN(C(=O)CSc2nc(=O)n3ccc(C)cc3n2)CC1	none
COc1ccc(/C=C/C(=O)N(Cc2ccccc2)c2ccccn2)cc1OC	none
O=C(Nc1sc2c(c1C(=O)O)CCCC2)c1ccc(F)cc1	none
COc1cccc(C2C(C(=O)c3cc4ccccc4o3)=C(O)C(=O)N2c2cc(C)on2)c1OC (stereo unspecified)	rCAG binder 51, PG9 Ab binder 19 | PG9 bind confirm 27 | PGV04 Ab binding 43 | rCAG binder conf 45 | dCAG dye counter 12
COc1cccc(C2C(C(=O)c3cc4cccc(OC)c4o3)=C(O)C(=O)N2c2cc(C)on2)c1OC (stereo unspecified)	rCAG binder 57, PG9 Ab binder 14 | PG9 bind confirm 22 | PGV04 Ab binding 36 | rCAG binder conf 65 | dCAG dye counter 25
N#Cc1c(-c2ccccc2)nc(SCC(=O)Nc2ccc(OC(F)(F)Cl)cc2)[nH]c1=O	rCAG binder 90, PG9 Ab binder 8.8 | PG9 bind confirm 18 | PGV04 Ab binding 22 | rCAG binder conf 85 | dCAG dye counter 58

Screens: PubChem, several laboratories
